Experimental data: PubChem BioAssay AID1578 (Sanford-Burnham Center for Chemical Genomics, 2009)
Hit rate of the full screen: of about 290,000 compounds, about 3,000 (1%) were called active. No stated cut-off is given here; in the data, active means inhibition mostly above about 36% (no sharp cut-off); inactive means mostly below about 34%. Many of the other results were omitted from the sample, so actives are more common in it than they were.

Assay: NOD1 signaling inhibitors, primary screen, cell-based, luminescence, uHTS (AID 1578);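 further: HEK-293T reporter cells stimulated with the NOD1 agonist gamma-tri-DAP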
Settings: NOD1-driven NF-kB luciferase reporter cells, at 4 µM, hits give high values

inhibition, active:
CN(c1ccccc1)c1ccc(/C=C(\C#N)c2nnc3n2CCCCC3)cc1[N+](=O)[O-] 78.8%
O=C(/C=C/c1ccc(OCCCF)cc1)Nc1ccnc(-c2ccncc2)n1 89.5%
ClCc1nc2ccccc2c2ccccc12 64.7%
CCOC(=O)CSc1cccc2cccnc12 85.4%
Cc1cc(C)c2nc(C(F)(F)F)c(C#N)c(N)c2c1 76.9%
Cc1ccc(C(=O)NC(=S)N2CCN(c3cc(C)ccc3C)CC2)cc1 55.1%
CCOc1cccc2c1OC1(C)CC2NC(=O)N1c1cccc(C(=O)N2CCN(c3ccccn3)CC2)c1 (stereo not drawn) 76.5%
CC(C)N=C(NS(=O)(=O)c1ccccc1)C(Cl)(Cl)Cl 62.8%
O=C(CCl)Nc1cccc(CP(=O)(c2ccccc2)c2ccccc2)c1 106%
CCC(=O)Nc1nc2ccccc2n1Cc1ccc(Cl)cc1 101%
N#Cc1cc(NC(=O)c2ccc(F)cc2)c(=O)n2c1[nH]c1ccccc12 67.8%
NNC(=O)CCN1CCN(Cc2ccccc2)CC1 45.4%
O=C(O)c1ccc(N=Cc2c(O)ccc3oc4c(c23)CCCC4)cc1 60%
Cc1nc2c(=O)n(C)c(=O)n(C)c2nc1Cl 94.4%
Cc1oc2c(Cl)c(Cl)c(O)c(CN(C)C)c2c1C(=O)c1ccc(Cl)cc1 65.8%
O=C(CSc1ncnc2c1oc1ccccc12)NCc1ccco1 72.8%

inhibition, inactive:
O=C(CNC(=O)c1cccc(OC(F)F)c1)OCc1cc(=O)n2cc(Br)ccc2n1 4.7%
FC(F)(F)c1cccc(-c2ccc(/C=N/Nc3nncc(-c4ccccc4)n3)o2)c1 -58.3%
CC1c2[nH]c3ccccc3c2C[C@H]2C(=O)N(CCO)CC(=O)N12 (stereo partly drawn) -2.7%
CC(C)=CC(=O)Nc1c(C)cc(C)cc1Cl -18%
N#Cc1cc(C(=O)c2ccccc2O)cn(-c2nccs2)c1=O -9.7%
O=S(=O)(NC1CC1)c1cccc(S(=O)(=O)N2CCCC2)c1 -9.9%
Clc1ccc(CN2CCC(Cc3ccccc3)CC2)cc1 -18.7%
C=CCNC(=S)N/N=C/c1ccc(-c2ccc(Br)cc2)o1 -6.5%
S=c1sc2c(N3CCN(Cc4ccccc4)CC3)ncnc2n1-c1ccccc1 -6.8%
Cc1cc(NC(=O)Nc2ccc(Cl)cc2)n(C)n1 -7.2%
COc1ccc(-c2ccc(/C=C3\C(=O)N(c4ccccc4)N=C3c3ccccc3)o2)c([N+](=O)[O-])c1 10.5%
CC(C)N(C(=O)COC(=O)c1ccc(Cl)nc1)C(C)C -35.6%
COc1ccc(-c2cc(C)no2)cc1S(=O)(=O)NCCCN1CCN(c2ccccc2)CC1 -7.4%
Cc1ccccc1NC(=O)CSc1ccc(-c2cccnc2)nn1 -33.1%
CC(=O)NCc1ccc(C(=O)CCl)cc1 -4%
O=C(Nc1nc2cc3c(cc2s1)OCCO3)c1ccc([N+](=O)[O-])o1 -22.1%
Cc1ccc(N(c2ncnc(N)c2[N+](=O)[O-])C2CCCCC2)cc1 22.2%
O=C(/C=C/c1ccccc1)NC(=S)Nc1ccc(N2CCOCC2)cc1 -25.8%
Cc1ccc(S(=O)(=O)/N=C(\CN2CCCCC2)N2CCOCC2)cc1 10.8%
O=C(NC(c1cccnc1)C(F)(F)F)c1cc(COc2ccc3c(c2)CCCC3)on1 (stereo not drawn) 1.4%
CCOC(=O)Cc1c(C)nc2c(-c3ccccc3)c[nH]n2c1=O -6.6%
O=C(c1cccc([N+](=O)[O-])c1)c1ccccn1 -6.3%
Cc1ccc(C)c(OC(=O)c2cccnc2)c1 -20.5%
O=C(Cn1ncc(Cl)c(Cl)c1=O)N1CCN(S(=O)(=O)c2ccc3ccccc3c2)CC1 48.9%
CC(C)CC(NC(=O)C1CCC(C)CC1)C(=O)N1CCN(c2ccccn2)CC1 (stereo not drawn) 0.1%
CC(C)Cn1c(N)c(C(=O)COC(=O)c2ccccc2Cl)c(=O)n(C)c1=O -12.9%
CCN(CC(=O)NCc1ccc(Cl)cc1)C(=O)/C=C/c1ccc(Cl)c([N+](=O)[O-])c1 -18.8%
Oc1ccc(/C=N/Nc2ccnc3cc(Cl)ccc23)c(O)c1O -3.8%
CC(C)COc1ccc(/C(O)=C2/C(=O)C(=O)N(CCN(C)C)C2c2ccncc2)cc1 (stereo not drawn) -0.8%
CC(=O)COc1cc2c(-c3cc4ccccc4o3)cc(=O)oc2cc1C 40.5%
Cc1ccc(C(=O)OCC(=O)c2c(N)n(C)c(=O)n(C)c2=O)cc1S(=O)(=O)N1CCCCC1 -7.4%
Cc1ccc(-c2ccc(/C=N/n3cnnc3)o2)cc1Cl -11.3%
CCCCc1nc2ccc(S(=O)(=O)O)cc2[nH]1 7.8%
CCCC(=O)C1=C(O)C(C(=O)OC)C(C)(C)CC1=Nc1cccc([N+](=O)[O-])c1 (stereo not drawn) -12.8%
COc1ccc2nc(SCC(=O)Nc3nccs3)[nH]c2c1 -39.1%
COc1ccc(-c2csc(-c3[nH]cnc3N)n2)cc1 -36.1%
CCN(CC)c1nc(N)nc(N(c2ccccc2)c2ccccc2)n1 13.6%
Cn1c(CO)cnc1SCc1ccc(Cl)cc1 -5.4%
CCN(CC)S(=O)(=O)c1cccc(C(=O)N[C@H](C(=O)OCC(=O)Nc2ccccc2)C(C)C)c1 -24.7%
COCCCNCCCCOc1cccc(Br)c1 -2.3%
COCCCN=C1NN=C(c2cc(C)n(Cc3ccco3)c2C)CS1 -8.2%
O=C(COC(=O)c1ccc(Cl)c([N+](=O)[O-])c1)NC1CCCC1 3.2%
O=C(COC(=O)C1CC2C=CC1C2)Nc1cccc(S(=O)(=O)N2CCCCC2)c1 (stereo not drawn) -18.1%
O=C(Nc1ccccc1Cl)c1ccc2ccccc2c1 -11.1%
Cc1cc(C)c(NC(=O)C(C)N2CCCCCC2)c(C)c1 (stereo not drawn) 39.1%
Cc1oc(-c2ccccc2)cc1C(=O)NC(Cc1c[nH]c2ccccc12)C(=O)O (stereo not drawn) -35.2%
O=C(Nc1nnc(S(=O)(=O)N2CCCCC2)s1)c1ccc(Cl)cc1 37.5%
CCOP(=O)(OCC)C(NC(C)=O)C(=O)c1ccccc1 (stereo not drawn) -30.2%
COC(=O)CNC(c1ccccc1)c1cc(Br)ccc1NC(=O)CCN1CCOCC1 (stereo not drawn) 35.8%
O=C(NC(=S)NCCO)c1sc2ccccc2c1Cl -51.4%
COc1cc2c(cc1OC)CN(C(=O)COc1ccc(C#N)cc1)CC2 10%
O=C(O)COc1ccccc1/C=N/NC(=O)c1cc(-c2ccccc2)nc2ccccc12 -11.3%
Cc1nn(-c2ncc(C(F)(F)F)cc2Cl)c(=O)n1-c1c(F)cccc1F -38.4%
O=C(N/N=C/C(Cl)=C/c1ccc([N+](=O)[O-])cc1)C(=O)Nc1cccc(C(=O)O)c1 -14.1%
COc1cccc2[nH]c3c(N4CCN(Cc5ccc6c(c5)OCO6)CC4)ncnc3c12 60.8%
O=C1/C(=C/c2ccc(F)cc2)CCC1C1CCCC1 (stereo not drawn) -42.1%
CCOC(=O)C1CCN(C(=O)CCc2c(C)nc3ncnn3c2C)CC1 2.5%
Cc1ccc(C(=O)NC(NCc2ccccc2)C(Cl)(Cl)Cl)cc1 (stereo not drawn) 5.2%
CCCCCCCN1C=CC(=O)CC1 2%
CCc1ccc(NC(=O)CSc2nnnn2-c2cccnc2)cc1 -28.4%
Cc1ccc(S(=O)(=O)c2nnn3c2nc(N2CCCCC2)c2ccccc23)cc1 -42.5%
CC(C)=CC1C=C(C)C(C)C2C(=O)NNC(=O)C12 (stereo not drawn) 10.4%
COc1cccc(CN(C)C(=O)CNC(=O)c2ccc3c(c2)OCO3)c1OC -8.5%
CN(C)N(C)C(=O)C(O)(c1ccccc1)c1ccccc1 -18.6%
NC(=O)c1ccc(NC(=O)c2ccc(CN3CCOCC3)cc2)cc1 -20.3%
CCn1cc(C(=O)O)c(=O)c2cc(F)c(N3CCN(C(=S)NC(=O)c4ccccc4Br)CC3)cc21 -0.8%
COc1ccc(Nc2cc(NCCCO)c([N+](=O)[O-])c3nonc23)cc1 4.8%
Cc1ccc(S(=O)(=O)CC(=O)c2ccccc2)cc1 -10%
CCN(CC)S(=O)(=O)c1ccc2c(c1)c(=O)c(C(=O)NCCOC)cn2C -12.6%
Cc1cccc(S(=O)(=O)Nc2ccc(-c3nc4ccc(C)cc4s3)cc2)c1 -35.8%
Cc1ccccc1OCC(=O)N/N=C/c1ccc(N2CCOCC2)o1 -23.5%
COc1cc(/C=N/Nc2ccc(C(=O)O)cc2)ccc1O -8.3%
CN(C)c1ccc(NC(=O)C(=O)C2C(=O)Nc3ccccc32)cc1 (stereo not drawn) -9.3%
Cc1ccccc1S(=O)(=O)Cc1ccc(C(=O)N2CCN(c3ccccc3F)CC2)o1 21.3%
CCCC/C(O)=C1\C(=O)CCCC1=NCCc1c(C)[nH]c2ccc(OC)cc12 -7.7%
CCc1cc2c3c(c1)C(C)CC(C)(C)N3C(=O)C2=O (stereo not drawn) -3.6%
O=C(CSc1cn[nH]n1)Nc1ccccc1C(F)(F)F -20.2%
